This is a sample that favours compounds with a hit; in the whole collection about 7.9% have one here.
MCF10A rereplic = induces DNA re-replication in MCF 10a normal breast cells; Potency, µM (series often up to 46.1 µM), usual class: activators; MCF 10A DNA re-replication, Hoechst nuclear intensity, 48 h; 350,000 tested, 2.9% active; note: nearly all actives have a fitted effect of over 50% in size
HT1080 IDH1KD tx = toxicity to HT-1080 IDH1 knockdown cells (counter line); Potency, µM (series often up to 46.1 µM), hits mostly cytotoxic; AID 686971; 360,000 tested, 2% active; HT-1080 IDH1 knockdown viability, ATP luminescence, 48 h
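HT-1080-IDH1KD cells (IDH1 knocked down), 750/well in RPMI with 5% FBS, treated with compound 48 h at 37 degrees C. Viability by CellTiter-Glo luminescence, normalised to DMSO and no-cell wells; concentration-response curves classed.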
KB-V1 MDR tox = kills drug-selected multidrug resistant KB-V1 cells; KB-V1 MDR cells viability, CellTiter-Glo, 72 h; AID 1347076; 400,000 tested, 3.4% active; Potency, µM (highest dose often 46.1 µM), most hits filed as cytotoxic; note: nearly all actives have a fitted effect of over 60% in size
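Readout: CellTiter-Glo luminescence, 10 min after addition. Cells: KB-V1 MDR subline, 72 h at 37 degrees C with compound. Analysis: corrected, normalized data fitted to concentration-effect curves.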
SW480 rerep = induces DNA re-replication in SW480 colon adenocarcinoma cells; SW480 DNA re-replication, Hoechst DNA content imaging, 48 h; Potency, µM (top dose mostly 46.1 µM), actives largely listed as activators; 340,000 tested, 1.8% active; note: nearly all actives have a fitted effect of over 55% in size
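Quantitative HTS format with DMSO vehicle controls; 48 hr drug incubation at 37 C, then 40 min Hoechst staining and scanning imager measurement at 405 nm excitation.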
HT1080NT lethal = kills 2HG-producing HT-1080-NT fibrosarcoma cells | 360,000 tested, 1.6% active | HT-1080-NT fibrosarcoma viability, CellTiter-Glo ATP luminescence, 48 h | Potency, µM (highest dose often 46.1 µM), most hits filed as cytotoxic | AID 686970;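 note: NT is the 2HG producing partner of a matched IDH1 knockdown line; nearly all actives have a fitted effect of over 55% in size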
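A 48-hour cytotoxicity screen used HT-1080-NT cells plated 2 hours before compound delivery. ATP-based CellTiter-Glo luminescence measured viability, normalized to DMSO and no-cell controls.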
KB-3-1 tox = kills parental KB-3-1 adenocarcinoma cells. 400,000 tested, 1.4% active. Potency, µM (highest dose often 46.1 µM), most hits filed as cytotoxic. AID 1347075. KB-3-1 viability, CellTiter-Glo ATP luminescence, 72 h; note: nearly all actives have a fitted effect of over 60% in size
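72 h, 37 °C compound treatment of KB-3-1 parental cells; CellTiter-Glo added, 10 min, luminescence read. Data corrected against DMSO-only plates and normalized before curve fitting.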
Hits are given with their value; . = inactive; ? = inconclusive; / = no result given; [ ] = remark or other dose. Calls come from the whole dose curve; as a rule, active = well fitted curve in the direction sought with a large enough effect; inconclusive = small, poorly fitted or top-dose-only effect, or another doubt; inactive = no such curve, though single readings can be large; an effect the other way counts as inactive or inconclusive.

SMILES	MCF10A rereplic	HT1080 IDH1KD tx	KB-V1 MDR tox	SW480 rerep	HT1080NT lethal	KB-3-1 tox
Cc1ccn(-c2ccc([N+](=O)[O-])cc2)n1	.[0.0737 µM]	.	.	21µM	.	.
Cc1ccccc1-c1nc2c(=O)n(C)c(=O)nc-2n(C)n1	/	/	?	/	/	2.1µM
COc1nc(-c2ccc(C)cc2)ccc1-c1noc(-c2cccnc2)n1	20.6µM	.	.	.	.	.
COc1ccc(-n2nc3c(c2NC(=O)C(=O)N2CCN(C)CC2)CSC3)cc1	/	/	.	/	/	.
O=C(NCc1ccc(Cl)cc1Cl)c1cccc(N2CCCS2(=O)=O)c1	/	/	.	/	/	.
CCN(CC)c1ccc(NC(=O)c2c(C)nn(-c3ccc(F)cc3)c2-n2cccc2)c(C)c1	/	/	21µM	/	/	?
Cc1ccc(Cl)cc1N1CCN(C(=O)c2cc(S(=O)(=O)N3CCC(C)CC3)cn2C)CC1	/	/	.	/	/	?
CC1=CC(C)(C)N(S(=O)(=O)c2ccc(C)cc2)c2ccc(C)cc21	.	6.3µM	?	.	3.2µM	6.5µM
CCOC(=O)COc1ccc(Br)cc1/C=C/c1[nH]c(=O)[nH]c(=O)c1[N+](=O)[O-]	?	?	.	?	18µM	.
CN(C)S(=O)(=O)c1ccc(C(=O)/C=C/c2cccnc2)cc1	16.4µM	.	?	20.6µM	.	.
Cn1c(=O)c2cc(C(=O)N3CCN(c4cccc(C(F)(F)F)c4)CC3)sc2c2ccccc21	/	/	.	/	/	.
CCOC(=O)Cn1c(=O)oc2cc(S(=O)(=O)N3CCN(c4cccc(C)c4)C(C)C3)ccc21 (centres undefined)	/	/	.	/	/	.
O=C(Nc1ccc(F)cc1)Nc1ccc(N2CCCC2)c(S(=O)(=O)Nc2ccccc2Cl)c1	.	23µM	?	?	?	21µM
COc1cccc(CNC(=O)Cc2c(C(=O)O)c(C)cn2C)c1	/	/	.	/	/	.
CN1CC2(Cc3c1ccc1ccccc31)C(=O)OC(C)(C)OC2=O	.	?	?	.	23.1µM	?
CCc1ccc2c(c1)C1(C(=O)N2)N2CCCC2C(C(=O)c2ccc3ccccc3c2)C12C(=O)Nc1ccccc12 (centres undefined)	?	21µM	?	?	18µM	?
Cc1ccc(S(=O)(=O)N2CCCN(C)CC2)cc1	?	.	.	.	.	.
Cc1ccc(S(=O)(=O)N2CCc3cc(C(=O)N(C)Cc4ccccc4)ccc32)cc1	/	/	?	/	/	.
CCCCC[n+]1ccn(-c2nc3ccccc3nc2[N-]S(=O)(=O)c2ccccc2)c1	.	.	.	.	.	.
COc1ccc(C(C)(O)c2nc(-c3csc4ccccc34)cs2)cc1 (centres undefined)	/	16.4µM	.	/	?	?
CN1CCN(c2ccc(NC(=O)CSc3nnnn3-c3ccccc3Cl)cc2)CC1	?	.	.	21µM	.	.
Cc1ccccc1OCC(=O)N1N=C(c2cccnc2)CC1(O)C(F)(F)F (centres undefined)	.	.	20.6µM	.	.	.
c1ccc(COc2ncnc3c2ncn3CCCNC2CCN(Cc3ccccc3)CC2)cc1	/	18µM	.	/	23µM	?
Cc1cccc(S(=O)(=O)C(C#N)c2nc3ccccc3nc2N2CC(C)OC(C)C2)c1 (centres undefined)	.	.[9.24 µM]	?	.	.	?
O=C(CSc1nc(-c2ccccc2)cn1-c1ccccc1F)Nc1ccc(F)cc1	/	/	.	/	/	.
SMILES	MCF10A rereplic	HT1080 IDH1KD tx	KB-V1 MDR tox	SW480 rerep	HT1080NT lethal	KB-3-1 tox
COc1cccc(NC(=O)CN(C)C(=O)/C=C/c2cn(Cc3ccccc3)nc2-c2cccnc2)c1	?	.	.	15µM	.	.
O=C1CC(c2cccc(Cl)c2)c2cc3c(cc2N1)CCC3 (centres undefined)	.	?	8.2µM	.	7.08µM	.
COc1ccc(C(=O)NC2CCCCCC2)cc1S(=O)(=O)N1CCCc2ccccc21	.	.	.	.	.	?
O=C(OCC(=O)C12CC3CC(CC(C3)C1)C2)c1ccc(O)cc1O	?	18.4µM	.	?	13µM	.
COc1ccc(C)cc1-n1nnnc1SCC(=O)Nc1cccnc1Cl	.	.	13µM	.	.	.
CC1CCCC(N2CCN(C(=O)c3ccc([N+](=O)[O-])cc3)CC2)C1 (centres undefined)	?	.	.	8.2µM	.	.
Cc1[nH]c2ccc(C(=O)N3CCN(c4ccccc4Cl)CC3)cc2c1C	?	.	.	?	.	.
CC1(C)Cc2c(sc(NC(=O)COc3ccc(Cl)cc3Cl)c2C(N)=O)C(C)(C)N1	23.1µM	.	.	?	.	.
O=S(=O)(c1ccccc1)c1nc(-c2ccco2)oc1SCc1ccc(F)cc1	/	/	.	/	/	.
COc1ccc(NC(=O)CSc2nncn3c2cc2occc23)c(OC)c1	/	/	.	/	/	.
CC1=NN(c2ccc(F)cc2)C(=O)C1C(c1cccc(O)c1)c1c(C)[nH]n(-c2ccc(F)cc2)c1=O (centres undefined)	?	.	.	.	?	.
CC[n+]1ccc(/C=C/c2ccc(N(C)C)cc2)c2ccccc21	.	1.3µM	.	.	?	1.16µM
COc1ccccc1C(=O)NNC(=S)NC(=O)c1sc2ccccc2c1Cl	?	?	.	?	.	.
Cc1ccc(Cl)cc1NC(=O)CC(O)(C(F)(F)F)C(F)(F)F	.	?	21µM	18µM	20µM	?
O=C(NCc1ccccc1)c1cc2nc(C3CC3)cc(C(F)(F)F)n2n1	.	.	23.1µM	.	.	.
CC(C)CCN(CCC(C)C)CC(O)Cn1c2ccccc2c(=O)c2ccccc21 (centres undefined)	3.26µM	.	?	?	.	.
CCCCCCCCCC[n+]1cccc2cc(Cl)ccc21	/	/	.	/	/	5.2µM
O=C(Nc1cc(S(=O)(=O)N2CCCCC2)ccc1O)c1ccccc1NS(=O)(=O)c1ccc(F)cc1	?	?	.	.	?	.
COc1ccc(-c2cn(-c3ccc(C)c(C)c3)c(=S)[nH]2)cc1OC	.	.	.	.	.	.
CN(C)S(=O)(=O)c1cccc(NC(=O)CCSc2ccc(Cl)cc2)c1	.	.	12µM	.	.	?
O=C1NC(Cc2ccc(O)cc2)c2nc3cc(Cl)ccc3c(=O)n2-c2cc(Cl)ccc21 (centres undefined)	?	?	.	.	.	?
Cc1ccc(Cn2c(=O)n(Cc3ccccc3Cl)c(=O)c3cccnc32)cc1	/	/	.	/	/	.
CC(C)CC[n+]1ccn(-c2nc3ccccc3nc2[N-]S(=O)(=O)c2ccc(Cl)cc2)c1	23µM	.	.	?	.	.

Assay outcomes as filed in PubChem.
